Experiment [1] deals with Cytochrome P450 3A4 (Homo sapiens) (UniProt P08684). Kind of experiment: qHTS Assay for Inhibitors and Substrates of Cytochrome P450 3A4 (AID 884). Further: nearly all actives have a fitted effect of over 50% in size. Further: potency means the concentration at half of the fitted maximal effect. In short, it runs like this:
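20 nM human CYP3A4 with 25 uM Luciferin-PPXE (at KM) in 200 mM KPO4, preincubated 10 min with compound; NADPH regeneration started a 60 min RT reaction. Luciferin detected by luminescence, normalized to 57 uM ketoconazole as full inhibition.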

For experiment [2], the target named is DNA dC->dU-editing enzyme APOBEC-3G (Homo sapiens) (UniProt Q9HC16). Kind of experiment: qHTS for inhibitors of Vif-A3G interactions: Validation (AID 588379). In short, it runs like this:
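HeLa cells stably expressing Vif and A3G-eYFP, 700 cells/well, incubated overnight at 37 deg C, then exposed to compound overnight at 37 deg C. Inhibition of Vif-mediated degradation read as increased yellow fluorescence (Ex 488/Em 500-530) by laser-scanning cytometry.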

The nature of experiment [3]: Confirmation and Secondary Assay for Modulators of Hemoglobin Beta Chain Splicing at IVS2 654 locus (AID 910).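 Further: HeLa cells stably carrying EGFP split by mutant beta-globin IVS2-654 intron.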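 Further: potency means the concentration at half of the fitted maximal effect; potency of activators that raise GFP signal by restoring correct splicing.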 In short, it runs like this: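 HeLa cells stably expressing EGFP interrupted by β-globin IVS2-654 intron, seeded overnight in Opti-MEM/2% FCS, then treated 2 days at 37 °C. Restored splicing read as total peak GFP intensity per well by laser scanning cytometry (488 nm excitation, 500–520 nm emission); 500 nM antisense PNA as control.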

Experiment [4] in a line: Confirmation and Secondary Assay for Modulators of Hemoglobin Beta Chain Splicing at IVS2 705 locus (AID 930).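 Further: GFP fluorescence per well restored by corrected splicing of the IVS2-705 intron in EGFP.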 Further: potency means the concentration at half of the fitted maximal effect.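 On activation: HeLa cells stably expressing the EGFP-705 splicing reporter.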 The method, boiled down: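 Stable HeLa line with EGFP disrupted by mutant beta-globin intron 2 (705). Overnight attachment, then 2 days of compound at 37C, 5% CO2. Signal: peak GFP intensity summed over objects 5-250 µm.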
Experiment [5] in a line: S16 Schwann cell PMP22 intronic element firefly luciferase assay (AID 624032). Further: nearly all actives have a fitted effect of over 30% in size. Further: potency means the concentration at half of the fitted maximal effect. The method, boiled down:
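Rat S16 Schwann cells stably carrying firefly luciferase driven by a PMP22 intronic element, in 10% FBS, treated 24 h at 37 C. ONE-Glo luminescence normalized to PTC124 control and DMSO (0%); curves classed by r2, magnitude and activity.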

Experiment [6] in a line: S16 Schwann cell PMP22 intronic element beta-lactamase assay (AID 624044; calls by dose curve; further: nearly all actives have a fitted effect of over 15% in size). In short, it runs like this: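 Rat S16 Schwann cells with beta-Lac driven by a PMP22 intronic element, compound-treated 24 h at 37 °C. LiveBLAzer FRET B/G read: 460 nm normalized to potassium clavulanate vs DMSO; 535 nm FRET as viability; concentration-effect curves classified.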
Another experiment deals with 7G8. The experiment is described as follows: qHTS profiling for inhibitors of Plasmodium falciparum proliferation (AID 504749). Further: nearly all actives have a fitted effect of over 60% in size. Further: potency means the concentration at half of the fitted maximal effect. To be noted: P. falciparum in erythrocytes, SYBR Green DNA, 72 h; series mostly up to 12.8 µM. In short, it runs like this:
(§1)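 P. falciparum-infected erythrocytes (0.3% parasitemia, 2.5% hematocrit) incubated with compound 72 h at 37 C, 5% CO2. Parasite DNA detected by SYBR Green after lysis, overnight at room temperature; normalised to 0.29 uM artemisinin and DMSO.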

Another experiment has as its system ATS95. Described as above. The conditions noted are these: P. falciparum in erythrocytes, SYBR Green DNA, 72 h; series mostly up to 12.8 µM. In short, it runs like this: as §1
A further experiment deals with CP203. The experiment is described as above. The conditions noted are these: P. falciparum in erythrocytes, SYBR Green DNA, 72 h; series mostly up to 12.8 µM. The method, boiled down:
as §1

The next experiment relates to DIV14. The experiment is described as above. To be noted: P. falciparum in erythrocytes, SYBR Green DNA, 72 h; series mostly up to 12.8 µM. In short, it runs like this: as §1
In a further experiment the test system is GB4. The description is as above. To be noted: P. falciparum in erythrocytes, SYBR Green DNA, 72 h; series mostly up to 12.8 µM. In short, it runs like this: as §1
In experiment [7] the target is Cytochrome P450 3A4 (Homo sapiens) (UniProt P08684). Kind of experiment: qHTS Assay for Activators of Cytochrome P450 3A4 (AID 885). Further: nearly all actives have a fitted effect of over 65% in size. Further: potency means the concentration at half of the fitted maximal effect. In short, it runs like this: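 Human CYP3A4 (20 nM) with Luciferin-PPXE at 25 uM (its KM) in 200 mM KPO4; 10 min compound preincubation, then NADPH regeneration and 60 min reaction at RT. Luciferin read by luminescence; normalized to 57 uM ketoconazole full inhibition.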

Experiment [8] has as its target 3',5'-cyclic-AMP phosphodiesterase 4B (Homo sapiens) (UniProt Q07343). The experiment is described as follows: qHTS Assay for Inhibitors of PDE-IV (AID 607; active means well fitted activation curve with a large enough effect in the main read-out, with a control signal flat, not every such curve was filed as active). In short, it runs like this:
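HEK293 ACTOne cells with CNG channel (1000/well), endogenous PDE4; membrane potential dye, compounds up to 22.9 uM final. Fluorescence Ex 535/Em 590; RO 20-1724 (100 uM final) as reference.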

Drawing on PubChem BioAssay (NCATS), this text covers Potency and outcome for 33 compounds.

Several values for one entry are separate records, joined by “and”; a condition that tells them apart may be missing. Equal entries are not always repeated. Records with an inconclusive call do not appear. Activity calls are given as the source filed them. Unless noted, the call rests on the fitted dose curve; in most records, active means well fitted curve in the direction sought with a large enough effect; inconclusive means small, poorly fitted or top-dose-only effect, or another doubt; inactive means no such curve, though single readings can be large; an effect the other way counts as inactive or inconclusive.

Sequence of DNA dC->dU-editing enzyme APOBEC-3G (Homo sapiens) (Q9HC16 whole entry, looked up): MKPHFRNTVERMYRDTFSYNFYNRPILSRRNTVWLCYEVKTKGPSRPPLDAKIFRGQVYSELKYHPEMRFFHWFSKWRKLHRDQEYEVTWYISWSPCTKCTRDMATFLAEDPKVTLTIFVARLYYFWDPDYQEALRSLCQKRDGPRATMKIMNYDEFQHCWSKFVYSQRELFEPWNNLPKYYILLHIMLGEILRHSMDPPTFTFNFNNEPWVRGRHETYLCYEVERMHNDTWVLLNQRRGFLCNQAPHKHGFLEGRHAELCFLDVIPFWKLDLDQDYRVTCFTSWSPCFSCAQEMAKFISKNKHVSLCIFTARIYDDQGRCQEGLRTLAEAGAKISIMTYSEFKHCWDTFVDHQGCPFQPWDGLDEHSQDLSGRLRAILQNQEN
Sequence of Cytochrome P450 3A4 (Homo sapiens) (P08684 whole entry, looked up): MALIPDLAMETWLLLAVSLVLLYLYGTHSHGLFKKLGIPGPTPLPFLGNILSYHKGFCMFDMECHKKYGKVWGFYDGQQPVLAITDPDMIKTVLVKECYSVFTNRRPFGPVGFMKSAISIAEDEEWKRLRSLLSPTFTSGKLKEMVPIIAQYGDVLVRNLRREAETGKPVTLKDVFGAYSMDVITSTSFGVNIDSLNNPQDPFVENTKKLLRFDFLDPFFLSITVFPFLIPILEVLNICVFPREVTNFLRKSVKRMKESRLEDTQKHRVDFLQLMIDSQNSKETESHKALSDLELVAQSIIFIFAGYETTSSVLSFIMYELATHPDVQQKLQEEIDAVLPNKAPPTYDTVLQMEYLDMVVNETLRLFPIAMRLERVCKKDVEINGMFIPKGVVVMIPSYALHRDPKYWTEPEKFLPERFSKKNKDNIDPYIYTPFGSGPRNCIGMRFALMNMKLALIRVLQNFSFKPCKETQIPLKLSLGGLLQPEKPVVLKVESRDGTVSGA
Sequence of 3',5'-cyclic-AMP phosphodiesterase 4B (Homo sapiens) (Q07343 whole entry, looked up): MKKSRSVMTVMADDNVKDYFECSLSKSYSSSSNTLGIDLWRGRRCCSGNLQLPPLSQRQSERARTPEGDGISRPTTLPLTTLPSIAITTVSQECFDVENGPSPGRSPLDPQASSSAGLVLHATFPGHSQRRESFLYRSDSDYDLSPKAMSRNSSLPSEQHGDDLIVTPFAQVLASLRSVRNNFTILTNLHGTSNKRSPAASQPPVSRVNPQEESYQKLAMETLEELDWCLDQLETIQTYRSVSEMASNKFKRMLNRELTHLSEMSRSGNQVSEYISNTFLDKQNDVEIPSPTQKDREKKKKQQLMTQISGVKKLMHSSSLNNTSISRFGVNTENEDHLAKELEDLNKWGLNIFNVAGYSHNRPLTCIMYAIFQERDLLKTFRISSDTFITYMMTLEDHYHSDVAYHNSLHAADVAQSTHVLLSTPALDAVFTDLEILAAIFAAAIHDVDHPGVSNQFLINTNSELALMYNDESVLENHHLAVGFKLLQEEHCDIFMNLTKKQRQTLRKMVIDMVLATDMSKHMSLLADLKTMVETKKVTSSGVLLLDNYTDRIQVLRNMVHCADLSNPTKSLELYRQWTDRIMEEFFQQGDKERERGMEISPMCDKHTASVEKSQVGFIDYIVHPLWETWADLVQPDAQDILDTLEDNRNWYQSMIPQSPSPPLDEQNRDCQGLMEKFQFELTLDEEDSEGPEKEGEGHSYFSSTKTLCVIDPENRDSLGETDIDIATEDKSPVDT

`O=c1[nH]c(=O)n([C@@H]2O[C@H](CO)[C@@H](O)[C@H]2O)cc1F`: the Potency entry in [1] is “inactive”. For the same compound, in [2], the call was inactive.

Regarding `COc1ccc(-c2cc(=O)c3c(O)cc(O[C@H]4OC(COC5OC(C)C(O)C(O)[C@H]5O)C(O)C(O)C4O)cc3o2)cc1O` (some centres undefined), the Potency result (in experiment [1]; in [3]; in experiment [4]; in experiment [5]; in [6]; in the experiment on 7G8) was “inactive” throughout. Also, the Potency entry in the experiment with ATS95, with CP203, in the experiment on DIV14 and with GB4 was “inactive” throughout.

On to `C=Cc1c(C)/c2[n-]/c1=C\c1[n-]c(c(CC)c1C)/C=c1\[n-]c3c(c1C)C(=O)C(C(=O)[O-])C=3c1[n-]c(c(C)c1CCC(=O)[O-])\C=2.[Cu].[Na+].[Na+]` (centres undefined), for which the Potency entry in [7], in experiment [3], in experiment [4], in [5] and in experiment [6] was “inactive” in each case.

As for `COC1OC2COC(c3ccccc3)OC2C(O)C1O` (centres undefined), the Potency result in experiment [1] was “inactive”. Also, the compound was called inactive in experiment [2].

With `O=c1ccn([C@H]2C[C@H](O)[C@@H](CO)O2)c(=O)[nH]1`, in experiment [1], the Potency result was “inactive”. Besides, the compound was classed as inactive in experiment [2].

Regarding `OCC1OC(Oc2cccc3cccnc23)C(O)C(O)C1O` (centres undefined), the Potency entry in experiment [1] is “inactive”. In experiment [2], the compound was called inactive.

Consider `NC(=O)NCCC[C@H](N)C(=O)O`, for which the Potency result in experiment [1] was “inactive”. Further, in [2], the call was inactive.

Turning to `CC1(C)S[C@H]2C(NC(=O)[C@@H](N)c3ccc(O)cc3)C(=O)N2[C@@H]1C(=O)O` (some centres undefined), the Potency entry (in experiment [1]; in experiment [3]; in [4]; in experiment [5]; in the experiment with 7G8; in the experiment on ATS95) was “inactive” each time. In addition, the Potency entry in the experiment with CP203, with DIV14 and with GB4 was “inactive” each time.

In the case of `CC(=O)O[C@@]1(C(C)=O)CCC2C3CC(C)C4=CC(=O)CC[C@@]4(C)C3CC[C@]21C` (some centres undefined), the Potency result (in [7]; in [3]; in [4]; in experiment [6]; with CP203; in the experiment on DIV14) was “inactive” each time. For the same compound, the Potency result with GB4 was “inactive”. For the same compound, the Potency in the experiment with 7G8 is 7.94 µM (active).

Turning to `COC(=O)[C@H]1[C@@H]2C[C@@H]3c4[nH]c5ccccc5c4CCN3C[C@H]2CC[C@H]1O`, the compound was called inactive in experiment [2].

As to `CC[C@H](CC[C@@H](C)C1CC[C@H]2[C@@H]3CC=C4C[C@@H](O)CC[C@]4(C)[C@H]3CC[C@]12C)C(C)C` (some centres undefined), in experiment [2], the compound was called inactive.

Regarding `N[C@H](Cc1ccc(O)cc1)C(=O)O`, the compound was classed as inactive in experiment [2].

On to `NC(CCC(=O)N[C@@H](CS)C(=O)NCC(=O)O)C(=O)O` (some centres undefined), for which the Potency result in experiment [1], in experiment [3], in experiment [4] and in experiment [6] was “inactive” each time. The Potency in the experiment with 7G8 was 0.708 µM (active); with DIV14 it was 3.01 µM (active); with GB4 it was 6.75 µM (active).

On to `C[C@@H]1O[C@@H](O[C@H]2[C@H](Oc3cc(O)c4c(c3)O[C@H](c3ccc(O)cc3)CC4=O)O[C@H](CO)[C@@H](O)[C@@H]2O)[C@H](O)[C@H](O)[C@H]1O`, for which the Potency result in experiment [1] is “inactive”. Further, the result in [2] was inactive.

For `N[C@@H]1C(O)OC(CO)C(O)C1O` (some centres undefined), the Potency entry (in experiment [1]; in experiment [3]; in experiment [4]; in experiment [5]; in the experiment with 7G8; in the experiment with ATS95) was “inactive” in each case.

As for `CC(=O)OCC(=O)[C@@]12OC3(CCCC3)OC1CC1C3CCC4=CC(=O)C=C[C@@]4(C)[C@]3(F)C(O)C[C@]12C` (some centres undefined), the Potency entry in [3], in experiment [4] and in experiment [5] was “inactive” each time. Moreover, the Potency with 7G8 is 11.2 µM (active).

For the compound `CCC(C)C(=O)OC1CC(O)C=C2C=CC(C)C(CCC(O)CC(O)CC(=O)O)C21` (centres undefined), the Potency result (in experiment [1]; in [3]; in experiment [4]; in experiment [5]; in [6]; with ATS95) was “inactive” in each case. For the same compound, the Potency entry with CP203, with DIV14 and in the experiment with GB4 was “inactive” each time.

As for `COc1ccc(-c2cc(=O)c3c(O)cc(O)cc3o2)cc1`, the compound was called inactive in experiment [8] and in experiment [2]. The Potency in [1] is 2.51 µM (active) and 7.94 µM (active) and 3.16 µM (active). Further, the Potency result in experiment [7], in experiment [3] and in [4] was “inactive” in each case.

Turning to `Cc1cc(=O)oc2cc(O[C@@H]3O[C@H](C(=O)O)[C@@H](O)[C@H](O)[C@H]3O)ccc12`, the outcome in experiment [2] was inactive.

For `N[C@H](CO)Cc1cnc[nH]1`, the outcome in [2] was inactive.

As for `CC(C)Oc1ccc2c(=O)cc(-c3ccccc3)oc2c1`, the Potency entry (in experiment [1]; in experiment [3]; in experiment [4]; in experiment [5]; in the experiment on 7G8; in the experiment with ATS95) was “inactive” in each case. Further, the Potency result in the experiment on CP203 and in the experiment on DIV14 was “inactive” each time.

Consider `C#C[C@]1(O)CCC2C3CCC4=CC(=O)CCC4C3CC[C@@]21C` (some centres undefined), for which the Potency entry in experiment [3] and in experiment [4] was “inactive” in each case.

In the case of `CC1=CC(=O)[C@@H]2C[C@H]1C2(C)C`, the Potency result in experiment [1] was “inactive”. Also, in [2], the compound was called inactive.

Regarding `CCC1OC(=O)CC(O)C(C)[C@@H](O[C@@H]2OC(C)[C@H](O[C@@H]3C[C@@](C)(O)C(O)C(C)O3)C(N(C)C)C2O)[C@H](CC=O)CC(C)C(=O)/C=C/C(C)=C/[C@@H]1COC1OC(C)C(O)C(OC)[C@@H]1OC` (some centres undefined), the Potency entry in experiment [1], in [3], in experiment [4], in experiment [5] and in experiment [6] was “inactive” in each case.

Regarding `C[C@@]12CCC(=O)C=C1C=CC1C2CC[C@]2(C)C1CC[C@@]21CCC(=O)O1` (some centres undefined), the Potency result (in [1]; in experiment [3]; in experiment [4]; with ATS95; in the experiment on CP203; in the experiment with GB4) was “inactive” in each case. The Potency in experiment [7] is 15.8 µM (active).

On to `C[C@@]12C=CC(=O)C=C1CCC1C3CC(O)[C@@](O)(C(=O)CO)[C@]3(C)CC(O)[C@]12F` (some centres undefined), for which the Potency entry (in experiment [3]; in [4]; in [5]; in the experiment on 7G8; in the experiment with ATS95; in the experiment on CP203) was “inactive” each time. In addition, the Potency entry with DIV14 and with GB4 was “inactive” each time.

In the case of `O=C(O)C1OC(O)C(O)C(O)C1O` (centres undefined), the Potency entry in experiment [1] was “inactive”. For the same compound, the outcome in experiment [2] was inactive.

For `O=C(O)C1=C[C@@H](O)[C@@H](O)[C@H](O)C1`, the compound was classed as inactive in experiment [2].

With `O=C(O)C1(O)C[C@H](O)C(O)[C@@H](O)C1` (some centres undefined), the compound was called inactive in experiment [2].

For `C[C@H](CCC(=O)O)[C@H]1CC[C@H]2[C@H]3C(C[C@H](O)[C@]12C)[C@@]1(C)CC[C@@H](O)C[C@H]1C[C@H]3O` (some centres undefined), in experiment [2], the call was inactive.

For `CCCCCCCCCc1ccc(OCCOCCOCCOCCOCCOCCOCCOCCOCCO)cc1`, the Potency result (in [3]; in experiment [4]; with ATS95) was “inactive” throughout. The Potency with 7G8 was 12.6 µM (active).

Take `OCC1OC(n2cnc3c(=S)nc[nH]c32)C(O)C1O` (centres undefined): the Potency entry (in experiment [1]; in experiment [6]; in the experiment with ATS95; in the experiment on CP203; in the experiment on DIV14) was “inactive” in each case. Moreover, the values for the Potency in [3], in experiment [4] and in [5] were 3.16 µM (active), 3.98 µM (active) and 2.87 µM (active), respectively.

Regarding `CC1C2CCC3C4CC=C5CC(N(C)C)CC[C@@]5(C)C4CC[C@@]32CN1C` (some centres undefined), the Potency result (in experiment [1]; in experiment [3]; in experiment [4]; in experiment [5]; in experiment [6]; with ATS95) was “inactive” each time. In addition, the Potency entry in the experiment with CP203, in the experiment with DIV14 and with GB4 was “inactive” each time.
